The nature of assay [1]: nonspecific flux increase, KCNQ1-free cells – parental CHO cells, counter-screen for KCNQ1 potentiator project (AID 493006;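 active = duplicate-averaged activation above buffer control mean plus 5 SD of those controls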;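 as to activation: fluorescence ratio of max minus min over baseline after K+ and Tl+ depolarization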). The settings on record: parental CHO-K1 cells, FluxOR thallium flux, at 10 µM; active compounds read high. On the technique in general: A counterscreen serves to expose hits that act by an unwanted route or on another target.
For assay [2], the target named is Potassium voltage-gated channel subfamily KQT member 1 (Homo sapiens) (UniProt P51787). In words: enhancement of KCNQ1 channel thallium flux – FluxOR thallium flux, CHO cells, duplicates, confirmation (AID 493007;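 active = potentiation averaged over duplicate wells exceeding buffer-only control mean by more than 3 SD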;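 as to outcome: cells depolarized by a potassium plus thallium sulfate stimulus after compound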;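 as to potentiation: 0% = buffer-only wells and 100% = R-L3 activator control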). The conditions noted are these: KCNQ1 cell line, FluxOR thallium flux fluorescence, at 10 µM; active compounds read high, % of reference activator effect, buffer zero.

Assay [3] deals with Potassium voltage-gated channel subfamily KQT member 2 (Rattus norvegicus) (UniProt O88943). In words: KCNQ2 thallium flux enhancement – KCNQ2-CHO-K1 cells, selectivity assay for KCNQ1 potentiator project (AID 493009;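 active = mean duplicate potentiation above the buffer control mean plus 5 SD of buffer wells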;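 also: assay conditions were tuned for KCNQ1 rather than KCNQ2 modulators; signal is max minus min fluorescence divided by baseline after thallium stimulus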). The settings on record: FluxOR thallium flux fluorescence, at 10 µM; active compounds read high, scaled: buffer 0, activator control 100.
Assay [4] concerns the target Potassium voltage-gated channel subfamily KQT member 1 (Homo sapiens) (UniProt P51787). Nature of the assay: KCNQ1 activators by electrophysiology – IonWorks patch clamp, KCNQ1-CHO cells, orthogonal assay for KCNQ1 potentiator project, confirmation (AID 493184;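 active = current rise at least 3 SD above the untreated control mean in each of two repeat wells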). The settings on record: automated patch clamp current, at 10 µM. A general note: The patch-clamp technique gives a direct electrical read-out from membranes.

Assay [5] concerns TRPC4 beta (transient receptor potential cation channel C4), mouse. In words: TRPC4 cation channel opening, retest – cell-based, Fluo4 calcium, HEK293 TRPC4beta/mu-opioid, duplicates, 10 µM, confirmation (AID 2426;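 active = fluorescence ratio normalized to control raised more than 50% in primary screen plus both repeat runs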;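 also: percent rise of integrated ratio over buffer wells lacking compound which define 0%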). The conditions noted are these: Fluo4 calcium fluorescence, at 10 µM; active compounds read high.
Assay [6] deals with transient receptor potential cation channel C4 beta (TRPC4), mouse. In words: TRPC4 cation channel opening, second retest – cell-based, second round, Fluo4, HEK293 TRPC4beta/mu-opioid, 1 µM, confirmation (AID 2461;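 active = primary screen active and over 50% activation in each of two duplicate runs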;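 as to activation: 0% = wells without test compound as baseline of integrated fluorescence ratio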). The conditions noted are these: Fluo4 calcium fluorescence, at 1 µM; active compounds read high.
Assay [7] has as its system TRPC4 (transient receptor potential cation channel C4 beta), mouse. Nature of the assay: potentiation of DAMGO EC20 TRPC4 response – cell-based, second round, Fluo-4, HEK293 TRPC4beta/mu-opioid, 1 µM, confirmation (AID 2554;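 active = primary screen hit whose fluorescence ratio, in both repeats, exceeds the weak agonist control mean by 3 SD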). The settings on record: DAMGO EC20, Fluo-4 calcium flux, at 1 µM; active compounds read high. On the technique in general: A change in cytosolic calcium serves as a functional read-out for many receptors and channels.

For assay [8], the system named is TRPC4 beta (transient receptor potential cation channel C4), mouse. In words: potentiation of DAMGO EC20 TRPC4 response – cell-based, Fluo-4, HEK293 TRPC4beta/mu-opioid, confirmation (AID 2555;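 active = primary screen hit whose calcium fluorescence ratio, in both repeats, exceeds the weak agonist control mean by 3 SD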). The conditions noted are these: DAMGO EC20, Fluo-4 calcium flux, at 10 µM; active compounds read high.
For assay [9], the target named is Short transient receptor potential channel 4 (Mus musculus) (UniProt Q9QUQ5). Nature of the assay: blockers of DAMGO-evoked TRPC4 calcium flux – cell-based, Fluo4, HEK293 TRPC4beta/mu-opioid, confirmation (AID 2636;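 active = calcium signal cut by more than 3 SD below the full-agonist control yet still positive, in both repeats and the earlier primary screen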). The settings on record: at 10 µM; active compounds read high.
Assay [10] shares this target. Nature of the assay: blockers of DAMGO-evoked TRPC4 calcium flux – cell-based, second round, Fluo4, HEK293 TRPC4beta/mu-opioid, 1 µM, confirmation (AID 2637;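 active = calcium signal ratio cut to more than 3 SD under the fully stimulated control mean yet still positive, in both repeats and the primary screen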). The conditions noted are these: at 1 µM; active compounds read high.
Assay [11] has the same target. Nature of the assay: potentiation of DAMGO-evoked TRPC4 calcium signal – cell-based, HEK293 TRPC4/mu-opioid, Fluo-4 calcium, EC20 DAMGO, dose response (AID 434941;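 active = earlier screen potentiator hit that boosts the TRPC4 ion channel at some dose, with a dose response; inactive = no potentiation, no dose response, or not a prior hit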;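 also: calcium entry triggered by an EC20 dose of DAMGO at the co-expressed mu-opioid receptor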).
The target is the same in assay [12]. Nature of the assay: block of DAMGO-driven TRPC4 calcium entry – cell-based, HEK293 TRPC4/mu-opioid, Fluo-4 calcium, dose response (AID 434942).
Assay [13] addresses Short transient receptor potential channel 6 (Mus musculus) (UniProt Q61143). In words: TRPC6 blockade by TRPC4 inhibitor hits – cell-based, HEK293, membrane potential dye, duplicate, selectivity assay for TRPC4 inhibitor project, confirmation (AID 434948;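 active = active in primary screen and both duplicates, each dropping signal beyond three positive-control SD with fluorescence still positive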). The conditions noted are these: HEK293 TRPC6, membrane potential dye fluorescence, at 10 µM; inhibition: active compounds read high, stimulated with maximal-effect acetylcholine unless noted; outcome: stimulated with maximal-effect acetylcholine unless noted.

For assay [14] the target is unchanged. In words: TRPC6 opening by TRPC4 activator hits – cell-based, HEK293, membrane potential dye, duplicate, selectivity assay for TRPC4 activator project, confirmation (AID 434950;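 active = membrane potential signal rise above negative control mean plus 3 SD in both duplicates, also active in the earlier TRPC4 screen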;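 as to activation: 0% = buffer only wells and 100% = acetylcholine maximal-effect wells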). The conditions noted are these: HEK293 TRPC6, membrane potential fluorescence, at 10 µM; activation: active compounds read high; outcome: activation.
Assay [15] has the same target. In words: positive modulators of mouse TRPC6 channel – HEK293 cells, membrane potential dye, duplicate, selectivity assay for TRPC4 potentiator project, confirmation (AID 434952;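 active = compound raising the membrane signal above positive-control mean plus 3 SD in both repeats, and a primary screen hit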). The conditions noted are these: HEK293 TRPC6, membrane potential dye fluorescence, at 10 µM; maximal acetylcholine added after compound unless noted.
The target in assay [16] is Short transient receptor potential channel 4 (Mus musculus) (UniProt Q9QUQ5). Nature of the assay: calcium flux activators in TRPC4/5HT1a cells, counter-screen for TRPC4 activator project, cell-based, second counter screen, HEK293 TRPC4/5HT1a, Fluo-4 (AID 434977;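 active = calcium signal rise above buffer-control mean plus 5 SD in both duplicates, and also a hit in the primary screen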;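 as to activation: plate controls were assay buffer for no effect and maximal serotonin response for full effect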). The settings on record: Fluo-4 calcium flux, at 10 µM; active compounds read high.
Assay [17] can be described thus: serotonin-gated TRPC4 signal block – cell-based, second counter screen, HEK293 TRPC4/5HT1a, Fluo-4, counter-screen for TRPC4 inhibitor project, confirmation (AID 434978;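 active = primary screen active whose calcium signal fell more than 3 SD beyond the full-serotonin control mean in both duplicate plates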;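 also: serotonin given first at submaximal then at maximal dose after compound preincubation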). The conditions noted are these: Fluo-4 calcium flux, at 10 µM; inhibition: active compounds read high, serotonin added to trigger calcium flux unless noted; outcome: serotonin added to trigger calcium flux unless noted.

The test system of assay [18] is TRPC4 (mouse), co-expressed with 5HT1a in HEK293. Nature of the assay: enhancement of serotonin-evoked TRPC4 response – cell-based, second counter screen, HEK293 TRPC4/5HT1a, Fluo-4, counter-screen for TRPC4 potentiator project, confirmation (AID 434979;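 active = signal rise over 3 SD above mean of control wells given weak agonist, in both repeats and first screen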). The conditions noted are these: Fluo-4 calcium flux, at 10 µM; outcome: serotonin added at its EC20 dose unless noted; potentiation: active compounds read high, serotonin added at its EC20 dose unless noted.

Assay [19] in a line: nonspecific calcium rise without TRPC4 – cell-based, HEK293 mu-opioid receptor line, counter-screen for TRPC4 activator project, confirmation (AID 449723;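 active = hit in primary screen, with calcium signal over 5 SD above buffer well mean in both duplicates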;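 also: counter screen cells carry the mu-opioid receptor alone and lack TRPC4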). The settings on record: HEK293 mu-opioid cells, Fluo-4 calcium fluorescence, at 10 µM; active compounds read high.
Assay [20] is described as follows: nonspecific potentiation of DAMGO calcium response – cell-based, HEK293 mu-opioid receptor line, counter-screen for TRPC4 allosteric potentiator project, confirmation (AID 449724;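 active = calcium signal rise more than 3 SD above the low-dose agonist control mean, in both duplicate plates and the primary screen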). The conditions noted are these: HEK293 mu-opioid receptor cells, Fluo-4 calcium flux, at 10 µM; compound added before EC20 DAMGO stimulus unless noted.
In assay [21] the target is Short transient receptor potential channel 4 (Mus musculus) (UniProt Q9QUQ5). In words: DAMGO-gated TRPC4 membrane potential modulation – cell-based, second specificity screen, HEK293 TRPC4/mu-opioid, selectivity assay for TRPC6 inhibitor project, confirmation (AID 2776;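 active = compounds whose fluorescence signal differed from control wells by over 3 SD, either direction, in both duplicate plates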). The settings on record: HEK293 TRPC4/MOR, membrane potential dye fluorescence; at 10 µM; active compounds read high; channel activated by saturating DAMGO dose.

Assay [22] deals with transient receptor potential cation channel C4 (TRPC4), mouse. In words: membrane potential change in TRPC4 cells – cell-based, HEK293 TRPC4/mu-opioid, membrane potential dye, selectivity assay for TRPC6 inhibitor project, confirmation (AID 2777;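 active = rise or fall in signal beyond 3 SD of buffer-only wells in both replicate plates, either sign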;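 also: integrated kinetic ratio of fluorescence range over baseline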). The conditions noted are these: membrane potential fluorescence, at 10 µM.
Assay [23] in a line: parental HEK293 depolarization signal interference – cell-based, second counter screen, counter-screen for TRPC6 inhibitor project, confirmation (AID 2779;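 active = membrane potential signal moving either way by over 3 SD of the maximum-effect control, in both duplicate plates, meaning non-specific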). The settings on record: parental HEK293 membrane potential dye fluorescence; at 10 µM; maximal acetylcholine challenge after compound addition.
Assay [24] in a line: nonspecific voltage dye signal in HEK293 – cell-based, parental HEK293, counter-screen for TRPC6 inhibitor project, confirmation (AID 2780;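 active = membrane potential signal shifting up or down by more than 3 SD of buffer-only wells, on both duplicate plates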;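 as to membrane potential signal change: plate controls were buffer EC0 wells for no effect and acetylcholine ECmax wells for full effect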). The settings on record: parental HEK293 membrane potential dye fluorescence; at 10 µM.
The target in assay [25] is Short transient receptor potential channel 6 (Mus musculus) (UniProt Q61143). Nature of the assay: blockers of TRPC6 cation channel activity – HEK293 cells, membrane potential dye, duplicate, confirmation (AID 488960;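 active = fluorescence ratio falls more than 5 SD below the full-stimulation control mean, in both duplicate runs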;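 as to inhibition: integrated fluorescence ratio of peak minus minimum over baseline after agonist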). The settings on record: ACh-evoked depolarization, at 10 µM; active compounds read high.
For assay [26] the target is unchanged. In words: mouse TRPC6 channel activators, confirmation, HEK293 cells, membrane potential dye, duplicate (AID 488961;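 active = ratio signal rise beyond 5 SD above unstimulated control wells' mean, seen in both duplicate runs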). The conditions noted are these: HEK293-TRPC6 membrane potential dye fluorescence, FDSS; at 10 µM.

For part of these data: Potency and affinity values are given separately. This is one part of the list. The source made the active and inactive calls.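 The calls were made as follows, unless noted: active = primary screen inhibitor hit that blocks the TRPC4 channel at some tested dose, yielding a dose curve; inactive = the rest.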

For orientation: inhibition means the relative decrease from the control value, in per cent.

Potassium voltage-gated channel subfamily KQT member 2 (Rattus norvegicus), sequence (O88943 whole entry, looked up): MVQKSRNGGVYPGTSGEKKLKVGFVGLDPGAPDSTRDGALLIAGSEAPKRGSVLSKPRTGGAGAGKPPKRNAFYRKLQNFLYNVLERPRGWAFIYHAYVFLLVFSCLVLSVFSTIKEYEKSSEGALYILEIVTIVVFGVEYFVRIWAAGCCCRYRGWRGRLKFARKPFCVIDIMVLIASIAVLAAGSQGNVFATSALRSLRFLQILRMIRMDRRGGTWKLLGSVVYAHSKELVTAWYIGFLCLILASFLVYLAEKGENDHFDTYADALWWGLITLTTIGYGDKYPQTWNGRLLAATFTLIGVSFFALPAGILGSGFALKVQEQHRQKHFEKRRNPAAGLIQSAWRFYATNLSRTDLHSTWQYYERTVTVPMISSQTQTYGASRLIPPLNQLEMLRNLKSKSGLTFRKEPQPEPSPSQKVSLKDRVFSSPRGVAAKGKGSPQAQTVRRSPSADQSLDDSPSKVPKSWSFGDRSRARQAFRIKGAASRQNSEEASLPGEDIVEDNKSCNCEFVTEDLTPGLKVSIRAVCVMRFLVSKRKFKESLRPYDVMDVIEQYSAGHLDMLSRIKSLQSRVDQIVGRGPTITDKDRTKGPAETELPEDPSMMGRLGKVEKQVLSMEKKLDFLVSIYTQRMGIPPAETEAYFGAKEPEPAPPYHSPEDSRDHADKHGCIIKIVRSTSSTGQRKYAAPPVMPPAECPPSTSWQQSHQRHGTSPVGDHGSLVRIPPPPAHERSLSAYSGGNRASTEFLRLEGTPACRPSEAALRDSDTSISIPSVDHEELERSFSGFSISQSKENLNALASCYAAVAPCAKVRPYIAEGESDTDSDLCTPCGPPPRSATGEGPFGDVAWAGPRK
Potassium voltage-gated channel subfamily KQT member 1 (Homo sapiens), sequence (P51787 whole entry, looked up): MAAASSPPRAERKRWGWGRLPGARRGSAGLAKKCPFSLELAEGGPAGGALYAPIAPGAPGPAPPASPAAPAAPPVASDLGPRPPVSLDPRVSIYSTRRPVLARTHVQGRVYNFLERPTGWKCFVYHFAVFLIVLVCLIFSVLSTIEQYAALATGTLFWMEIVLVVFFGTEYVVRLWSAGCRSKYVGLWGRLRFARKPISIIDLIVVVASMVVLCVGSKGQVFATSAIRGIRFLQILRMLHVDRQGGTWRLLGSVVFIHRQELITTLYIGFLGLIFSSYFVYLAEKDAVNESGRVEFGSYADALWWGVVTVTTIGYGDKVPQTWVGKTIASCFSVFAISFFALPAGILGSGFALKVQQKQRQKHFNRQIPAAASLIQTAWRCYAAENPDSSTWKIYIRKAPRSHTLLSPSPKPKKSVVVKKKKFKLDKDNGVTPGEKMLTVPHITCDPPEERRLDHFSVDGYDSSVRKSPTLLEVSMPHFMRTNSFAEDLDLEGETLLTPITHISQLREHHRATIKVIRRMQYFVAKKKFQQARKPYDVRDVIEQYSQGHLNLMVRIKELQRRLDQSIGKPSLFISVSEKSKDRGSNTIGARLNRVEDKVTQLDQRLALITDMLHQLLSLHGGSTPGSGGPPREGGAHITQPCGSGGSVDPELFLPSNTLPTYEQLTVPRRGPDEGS
Short transient receptor potential channel 6 (Mus musculus), sequence (Q61143 whole entry, looked up): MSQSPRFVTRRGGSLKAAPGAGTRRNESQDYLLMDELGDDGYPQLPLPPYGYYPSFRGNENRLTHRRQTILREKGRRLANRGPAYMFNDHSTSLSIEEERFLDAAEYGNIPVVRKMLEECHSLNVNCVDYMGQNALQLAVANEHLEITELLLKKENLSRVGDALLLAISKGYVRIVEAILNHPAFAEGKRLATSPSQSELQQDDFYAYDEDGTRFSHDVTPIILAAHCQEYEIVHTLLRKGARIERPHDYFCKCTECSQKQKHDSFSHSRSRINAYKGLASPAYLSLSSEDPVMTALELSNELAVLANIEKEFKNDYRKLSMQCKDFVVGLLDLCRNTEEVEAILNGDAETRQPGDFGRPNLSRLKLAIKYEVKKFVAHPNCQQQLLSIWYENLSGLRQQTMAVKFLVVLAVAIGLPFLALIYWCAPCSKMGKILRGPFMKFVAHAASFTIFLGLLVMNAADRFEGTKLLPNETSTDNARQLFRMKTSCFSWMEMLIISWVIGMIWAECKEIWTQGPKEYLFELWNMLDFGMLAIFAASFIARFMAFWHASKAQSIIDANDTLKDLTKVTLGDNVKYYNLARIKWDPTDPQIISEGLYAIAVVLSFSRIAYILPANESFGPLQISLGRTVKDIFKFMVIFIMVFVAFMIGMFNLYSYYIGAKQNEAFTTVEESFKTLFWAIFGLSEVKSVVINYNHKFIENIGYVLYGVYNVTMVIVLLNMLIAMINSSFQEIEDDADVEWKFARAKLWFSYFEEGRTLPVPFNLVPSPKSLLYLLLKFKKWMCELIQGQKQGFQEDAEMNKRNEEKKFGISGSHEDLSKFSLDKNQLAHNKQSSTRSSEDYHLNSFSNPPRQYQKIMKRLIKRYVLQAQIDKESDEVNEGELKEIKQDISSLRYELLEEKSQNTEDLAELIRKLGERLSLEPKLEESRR
Short transient receptor potential channel 4 (Mus musculus), sequence (Q9QUQ5 whole entry, looked up): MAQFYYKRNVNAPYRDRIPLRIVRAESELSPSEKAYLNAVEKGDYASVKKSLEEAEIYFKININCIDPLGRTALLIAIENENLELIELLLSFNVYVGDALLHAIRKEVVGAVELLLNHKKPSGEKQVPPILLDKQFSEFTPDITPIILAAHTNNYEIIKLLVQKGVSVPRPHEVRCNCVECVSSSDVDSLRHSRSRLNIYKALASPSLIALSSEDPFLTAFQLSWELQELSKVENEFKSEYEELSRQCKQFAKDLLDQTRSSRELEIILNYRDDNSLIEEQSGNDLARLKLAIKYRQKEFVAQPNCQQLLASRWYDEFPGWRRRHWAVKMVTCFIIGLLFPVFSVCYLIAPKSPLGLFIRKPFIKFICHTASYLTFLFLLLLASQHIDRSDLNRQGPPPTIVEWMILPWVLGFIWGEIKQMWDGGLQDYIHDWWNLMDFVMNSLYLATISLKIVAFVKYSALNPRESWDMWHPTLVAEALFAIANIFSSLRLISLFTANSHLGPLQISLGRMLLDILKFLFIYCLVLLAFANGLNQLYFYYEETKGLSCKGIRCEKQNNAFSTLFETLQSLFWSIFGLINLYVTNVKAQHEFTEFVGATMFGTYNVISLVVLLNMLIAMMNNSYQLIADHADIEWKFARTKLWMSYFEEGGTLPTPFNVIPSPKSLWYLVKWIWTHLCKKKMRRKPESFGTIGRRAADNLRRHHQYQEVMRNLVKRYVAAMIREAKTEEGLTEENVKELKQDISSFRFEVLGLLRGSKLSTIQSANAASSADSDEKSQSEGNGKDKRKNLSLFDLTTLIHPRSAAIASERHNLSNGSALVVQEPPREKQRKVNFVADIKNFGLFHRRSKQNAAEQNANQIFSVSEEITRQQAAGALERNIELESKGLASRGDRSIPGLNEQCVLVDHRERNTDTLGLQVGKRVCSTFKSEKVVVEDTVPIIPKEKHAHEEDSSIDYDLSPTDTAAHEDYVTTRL

`C=C(C)[C@@]12OC3(c4ccccc4)O[C@@H]1C1[C@@H]4O[C@]4(CO)[C@@H](O)[C@]4(O)C(=O)C(C)=C[C@H]4[C@@]1(O3)[C@H](C)[C@H]2OC(=O)/C=C/C=C/c1ccccc1` (some centres not stated): the result in [1], in assay [2], in assay [3] and in assay [4] was inactive.
On to `COc1ccc(CNCCc2c[nH]c3ccccc23)cc1OC`, for which the results for the activation in assay [5] and in [14] were 110% (active) and 28% (active), respectively. The outcome in [6], in assay [7], in assay [8], in [9], in assay [10] and in [11] was inactive. The outcome in assay [12], in [13], in assay [15], in assay [16], in assay [17] and in assay [18] was inactive. Also, the outcome in assay [19] and in assay [20] was inactive.
Turning to `COc1cccc(-c2nc3ccc(N4CCN(C)CC4)cc3[nH]2)c1`, in [21], the inhibition is 74% (active). Besides, the compound was called inactive in assay [22], in assay [23], in [24], in assay [25] and in assay [26].
Regarding `c1ccc2c(c1)Sc1ccccc1N2CC1CN2CCC1CC2` (configuration not stated), the result in assay [1], in [2], in assay [3] and in assay [4] was inactive.
With `c1ccc2oc(N3CCNCC3)nc2c1`, the activation in [5] was 81% (active); in assay [6], 53% (active); in [16], 24.8% (active). The outcome in [7], in [9], in assay [10], in assay [11], in assay [12] and in assay [13] was inactive. Further, the compound was called inactive in assay [14], in assay [15], in assay [17], in [19] and in [20]. For the same compound, the potentiation was 19% (active) in assay [8] and 31.8% (active) in [18].
Consider `CCCCCCCCCCCCn1ccc(=N)cc1`, for which the figures for the inhibition in assay [21] and in [25] were 66% (active) and 56.1% (active), respectively. The activity change, negative = inhibition in assay [22] was -9.73% (active). Also, the result in assay [23] and in assay [26] was inactive. The membrane potential signal change in assay [24] was -166% (active).
As to `O=C(CCCN1CCC2(CC1)C(=O)NCN2c1ccccc1)c1ccc(F)cc1`, the activation is 193% (active) in [5]; 39.5% (active) in assay [14]; 86.7% (active) in assay [16]; 48% (active) in assay [19]; 336% (active) in assay [1]. Moreover, the result in assay [6], in assay [7], in assay [8], in assay [9], in assay [10] and in assay [11] was inactive. The result in assay [12], in [13], in assay [15], in assay [17], in assay [18] and in assay [20] was inactive. Besides, in assay [4], the outcome was inactive. In addition, the potentiation in assay [2] was 55.5% (active); in assay [3] it was 323% (active).

The values above are taken from PubChem BioAssay.
